Only some compounds are listed: those with a hit (about 7.2% of all), similar ones and a draw of the others.
ALR H2O2 inh = human ALR oxidase inhibition via reduced H2O2; purified ALR, DTT oxidation, H2O2 HRP-luminol luminescence; 290,000 tested, 3.8% active; P55789; inhibition, % (test concentration not listed); AID 485317;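 active = mean replicate inhibition above about 79%, with every replicate also reaching it, limit read from the data; inconclusive = only one of the two criteria met; inactive = mean below limit and not every replicate reaching it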
Target sequence (P55789 whole entry, looked up): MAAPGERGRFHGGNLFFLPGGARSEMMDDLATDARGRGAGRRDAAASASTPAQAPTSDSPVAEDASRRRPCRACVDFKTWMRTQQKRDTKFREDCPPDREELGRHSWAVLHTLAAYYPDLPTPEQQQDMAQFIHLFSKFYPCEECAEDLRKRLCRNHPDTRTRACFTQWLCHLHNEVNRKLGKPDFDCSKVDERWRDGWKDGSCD
Efflux pump mplx = blocks antifungal efflux pumps in multiplex yeast assay. inhibition, % at 10 µM. 330,000 tested, 0.44% active. S. cerevisiae Candida pump triplex, Nile Red efflux;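 active = plate passing quality check with inhibition over a set limit, or well fluorescence over plate mean plus 4 SD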;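 also: Nile Red retained in pooled yeast measured as flow cytometry median fluorescence; higher means more Nile Red kept so more efflux inhibition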
AHR act = activates the human aryl hydrocarbon receptor | activation, % at 5 µM | AID 2796 | AHR-responsive luciferase reporter cells, luminescence | 320,000 tested, 2.5% active | P35869; in the data active = activation above about 47%
SUMO Mot1 rescue = blocks SUMOylation pathway, rescuing yeast Mot1-301 growth; growth rescue, % at 18.8 µM; 320,000 tested, 1% active; S. cerevisiae Mot1-301 growth rescue, ATP luminescence, 38.5C; percent above DMSO median, 100 means doubled;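 active = every valid replicate shows activation above 250% relative to neutral control wells; inactive = the rest, any valid replicate at or below 250%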
VLA-4 inh = inhibition in a human VLA-4 binding assay; P13612; VLA-4 expressing cells, ligand binding flow cytometry; inhibition, % (about 7 µM as worked out from the volumes in the protocol); 330,000 tested, 0.2% active; AID 2557; in the data active = inhibition above about 50%
A1 inh = inhibitors of the anti-apoptotic protein A1, read as caspase activation; AID 2462; 330,000 tested, 0.066% active; caspase activation, % (concentration not given with the values); MEF A1-2A-BIM cells, Caspase-Glo 3/7 luminescence, 3 h; percent of clofoctol response, vehicle zero;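 active = over half of replicate activation scores above 10%, or exactly half above 10 with the replicate mean above 10; inconclusive = replicate mean below 10 yet half the replicates above 10; inactive = over half of replicates below 10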
AHR act confirm = confirmation of human aryl hydrocarbon receptor activators; shares compounds with AHR act; human cells, AHR-responsive luciferase reporter, luminescence; activation, % at 9 µM; 2,300 tested, 87% active; AID 2845; in the data active = activation above about 49%;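 also: HepG2 hepatoma cells carrying a DRE-driven firefly luciferase reporter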
PXR counter = counter-screen for AHR activators: human PXR activators; shares compounds with AHR act; cell-based PXR reporter, luciferase luminescence; activation, % at 11.6 µM; 2,300 tested, 88% active; in the data active = activation above about 11%;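 also: human hepatoma DPX-2 cells expressing full-length human PXR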
Target sequence (O75469 whole entry, looked up): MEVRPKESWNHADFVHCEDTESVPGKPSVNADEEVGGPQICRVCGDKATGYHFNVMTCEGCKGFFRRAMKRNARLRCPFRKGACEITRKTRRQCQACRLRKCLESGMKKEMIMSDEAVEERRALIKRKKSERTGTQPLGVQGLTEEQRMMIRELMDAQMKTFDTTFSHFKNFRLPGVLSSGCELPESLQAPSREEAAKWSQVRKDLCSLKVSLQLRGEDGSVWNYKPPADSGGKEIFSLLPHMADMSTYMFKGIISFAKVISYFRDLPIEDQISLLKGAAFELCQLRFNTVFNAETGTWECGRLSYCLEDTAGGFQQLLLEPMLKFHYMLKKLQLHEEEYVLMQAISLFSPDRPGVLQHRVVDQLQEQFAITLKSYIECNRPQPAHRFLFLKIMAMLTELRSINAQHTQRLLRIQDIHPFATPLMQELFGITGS
Hits are given with their value; – = inactive; ? = inconclusive; · = no result shown.

SMILES	ALR H2O2 inh	Efflux pump mplx	AHR act	SUMO Mot1 rescue	VLA-4 inh	A1 inh	AHR act confirm	PXR counter
C#Cc1cccc(C(=O)N2CCCC(Nc3cccc(F)c3)C2)c1 (centres undefined)	–	–	–	–	–	–	·	·
CCOc1ccc2nc(/N=C/c3c(C)[nH]n(-c4ccc(C)cc4)c3=O)sc2c1	–	–	88.8	–	–	–	66.9	21.9
Cc1nc(S/C(C(=O)O)=C2/C(=O)Nc3ccccc32)n[nH]1	–	–	–	–	–	–	·	·
Cc1ccc(NC(=O)CN(c2ccccc2F)S(C)(=O)=O)cc1	–	–	–	–	–	–	·	·
O=C(Nc1ccc2c(c1)OCO2)Nc1ccc2c(c1)OCO2	–	–	106	–	–	–	–	28
Cc1ccccc1NC(=O)c1ccc(C)c(S(=O)(=O)Nc2cccnc2)c1	–	–	–	–	–	–	·	·
COc1ccccc1C(=O)NCCC(=O)NCCOc1ccccc1	–	–	–	–	–	–	·	·
COc1cc(Cl)c(C)cc1NC(=O)c1ccccc1NC(=O)CN1CCOCC1	·	–	101.3	–	–	–	103.3	91.7
COc1ccc(NC(=O)CSc2nnc(-c3cccs3)n2C)cc1OC	–	–	–	–	–	–	·	·
Cn1c(C(O)c2ccc(Cl)cc2)nc(Cl)c1Cl (centres undefined)	·	–	87.7	–	–	–	113.7	71.3
Nc1c(C(=O)Nc2ccc(Cl)cc2)oc2ccccc12	–	–	106.6	–	–	–	131.6	60.4
Cn1cc(/C=N\NC(=O)C2COc3ccccc3O2)c2ccccc21 (centres undefined)	–	–	96.8	–	–	–	70.8	11.7
COc1ccc(/C=N/N2C(C)CCCC2C)cc1O (centres undefined)	–	–	–	–	–	–	·	·
O=c1c2ccccc2[nH]c2ccc(F)cc12	–	–	–	–	–	–	·	·
CN(C)c1ccc(C(=O)c2ccccc2C(=O)O)c(O)c1	–	–	–	–	–	–	·	·
Cc1ccc(-n2c(Cc3noc4ccccc34)n[nH]c2=S)cc1	–	–	–	–	–	–	·	·
CNC(=S)N(Cc1ccc(OC)cc1)C1CC(=O)N(c2ccc(OC)cc2)C1=O (centres undefined)	–	–	–	–	–	–	·	·
CCN(C(=O)CN1C(=O)NC2(CCCc3ccccc32)C1=O)c1ccc(F)cc1 (centres undefined)	·	–	–	–	–	–	·	·
Cc1cc(C)nc(Nc2ccc(C)c([N+](=O)[O-])c2)n1	–	–	–	–	–	–	·	·
C/C(=N\Nc1cc(N2CCOCC2)ncn1)c1ccccc1	–	–	89.4	–	–	–	–	49.6
COc1cccc(NC(=O)c2cc3ccccc3o/c2=N\O)c1	–	–	–	–	–	–	·	·
COc1cccc(-n2c(SCC(=O)NCC3CCCO3)nc3c([nH]c4ccccc43)c2=O)c1 (centres undefined)	–	–	88.1	–	–	–	127.8	88.6
Nc1[nH]ncc1C(=O)Nc1cccc(C(F)(F)F)c1	–	–	90.7	–	–	–	50.5	·
c1ccc(OCc2nnc3sc(-c4cccs4)nn23)cc1	·	–	138.6	–	–	–	80.7	17.5
CCC(C)C(=O)Nc1nnc(-c2cccs2)s1 (centres undefined)	–	–	84.5	·	–	–	81.2	47.6
SMILES	ALR H2O2 inh	Efflux pump mplx	AHR act	SUMO Mot1 rescue	VLA-4 inh	A1 inh	AHR act confirm	PXR counter
COc1ccc([N+](=O)[O-])cc1NC(=O)CSc1nc(C)cc(C)n1	·	–	–	–	–	–	·	·
COc1ccc(CN(Cc2cccn2C)S(=O)(=O)c2cccc(C(F)(F)F)c2)cc1	·	–	–	–	–	–	·	·
COc1ccc(OC)c2nc(-c3ccc4c(c3)OCO4)ccc12	·	–	116.7	–	–	–	124.9	45.8
NC1=NN=C(c2ccc3c(c2)OCCO3)CS1	99	–	87	–	–	–	–	–
COc1ccccc1CNC(=O)CN(C)S(=O)(=O)c1ccc2c(c1)c(=O)n(C)c(=O)n2C	–	–	–	–	–	–	·	·
CCC(=O)c1cc2c(C)cc(=O)oc2c(C)c1OC(=O)C(C)C	–	–	–	–	–	–	·	·
Cc1noc(C(=O)Nc2ccc3c(c2)OCO3)c1Cl	·	–	125	–	–	–	148	26
Cc1ccc(C(=O)Nc2ccc3c(c2)OCO3)cc1NC(=O)c1ccco1	·	–	122	·	–	–	86	33
CN(C)S(=O)(=O)Oc1ccccc1C(=O)Nc1ccc(F)cc1F	–	–	124.3	–	–	–	92.8	154.4
N#C/C(=C\c1ccc(-c2ccc(C(=O)O)cc2)o1)C(=O)NCC1CCCO1 (centres undefined)	–	–	–	–	–	–	·	·
CC(C)=NNc1nc(-c2ccccc2)cs1	97.4	–	101.9	–	–	–	107.2	14.8
Cc1ccccc1C(=O)NCC(C)NC(=O)c1ccccc1C (centres undefined)	–	–	–	–	–	–	·	·
COc1cc(NC(=O)c2ccnn2C)c(OC)cc1Cl	–	–	129.2	–	–	–	135.2	23.0
CN(C)S(=O)(=O)Oc1ccccc1C(=O)Nc1cccc(C(F)(F)F)c1	–	–	82.3	·	–	–	100.5	55.1
CCOC(=O)C1CCN(S(=O)(=O)c2ccc3c(c2)CCN3C(C)=O)CC1	–	–	–	–	–	–	·	·
COc1c(C(=O)Nc2ccc(Br)cn2)ccc2ccccc12	–	–	–	–	–	–	·	·
CC(C)CN(C(=O)CCC(=O)OC(C)C(=O)Nc1cccc(C#N)c1)c1c(N)n(CC(C)C)c(=O)[nH]c1=O (centres undefined)	–	–	–	–	–	–	·	·
CCN(CC(=O)Nc1c(F)cccc1F)C(=O)c1ccc(NC(=O)CC2SC(N3CCCC3)=NC2=O)cc1 (centres undefined)	–	–	–	–	–	–	·	·
CCCN1CCN(C(=O)CS(=O)(=O)Cc2nc(-c3cccc(OC)c3)oc2C)CC1	–	–	–	–	–	–	·	·
CN(C(=O)c1cc([N+](=O)[O-])ccc1NCc1cccnc1)c1ccccc1	–	–	80.4	–	–	–	72.2	87.9
CCc1ccccc1NC(=O)NNC(=O)CCc1ccccc1	–	–	–	–	–	–	·	·
COc1cccc(/C=N/Nc2nc(C)cc(=O)[nH]2)c1OC	–	–	–	–	–	–	·	·
Nc1cc(-c2ccc(Cl)cc2)nn1-c1ccccc1	–	–	–	–	–	–	·	·
Cc1ccc(CNC(=O)Nc2cccs2)cc1	–	–	–	–	–	–	·	·
Cn1c(CNc2ccc(Cl)cc2)nnc1SCc1ccccc1	–	–	101.2	–	–	–	–	140.9
Cc1ccc(Nc2nc(N)nc(CCl)n2)c(C)c1	–	–	–	–	–	–	·	·

Compound activity from PubChem BioAssay.
